Test results reported in PubChem BioAssay (Tox21).
Values without a mark were called inactive. Inconclusive results are not listed. A call without a number means that no potency is given here. Active and inactive are the calls of the source. Calls come from the whole dose curve; as a rule, active = well fitted curve in the direction sought with a large enough effect in the repeat runs; inconclusive = weak or mixed curves; inactive = no such curve, though single readings can be large; an effect the other way counts as inactive or inconclusive.

What was measured:
[1] = Caspase-3/7 induction in CHO-K1 cells by small molecules, qHTS assay (AID 1346980); conditions: CHO-K1 caspase-3/7 induction, Caspase-Glo luminescence, 17 h; series mostly up to 92.4 µM; note: nearly all actives have a fitted effect of over 15% in size
How it was run: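 Wild-type CHO-K1 cells exposed to compounds for 17hr at 37 C, 5% CO2. Caspase-3/7 activity then measured by Caspase-Glo 3/7 luminescence after 30min at room temperature.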

[2] = molecular target: Nuclear receptor subfamily 1 group I member 2 (Homo sapiens) (UniProt O75469); test: Human pregnane X receptor (PXR) small molecule agonists, qHTS assay (AID 1346982); conditions: PXR-Luc HepG2, CYP3A4 luciferase reporter, 24 h; series mostly up to 92.4 µM; note: nearly all actives have a fitted effect of over 35% in size; note: potency is the fitted concentration of half-maximal effect
How it was run: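 Luciferase signal from ONE-Glo (30 min, room temperature) measured activation of hPXR-driven CYP3A4 reporter expression in PXR-Luc HepG2 cells treated with compounds for 24 hr at 37 C.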

[3] = molecular target: Nuclear receptor subfamily 1 group I member 2 (Homo sapiens) (UniProt O75469); test: CYP3A4 induction through human pregnane X receptor (PXR) by small molecules, qHTS assay (AID 1346984); conditions: DPX-2 HepG2 PXR, CYP3A4-luciferin luminescence, 24 h; series mostly up to 46.1 µM; note: nearly all actives have a fitted effect of over 40% in size; note: potency is the fitted concentration of half-maximal effect
How it was run: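 Luminescence readout: luciferase signal after One-Glo (30 min, room temperature), following 3 h at 37C with 3uM final Luciferin-IPA P450 substrate. Cells were DPX-2 (HepG2, PXR/CYP3A4-luc co-transfected) dosed for 24 h.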

[4] = molecular target: Nuclear receptor subfamily 1 group I member 2 (Homo sapiens) (UniProt O75469); test: Human pregnane X receptor (PXR) activation by small molecules, qHTS assay (AID 1346985); conditions: DPX-2 HepG2 CYP3A4-luciferase, 24 h; series mostly up to 38.3 µM; note: nearly all actives have a fitted effect of over 40% in size; note: potency is the fitted concentration of half-maximal effect
How it was run: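 DPX-2 cells (HepG2 co-transfected with a PXR response element and a CYP3A4-promoter luciferase construct) were seeded at 2,000 per well, rested 5 hr at 37C, then exposed to DMSO-dissolved compounds for 24 hr. Activation was read as luciferase luminescence.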

[5] = molecular target: Cytochrome P450 2C19 (Homo sapiens) (UniProt P33261); test: Cytochrome P450 Family 2 Subfamily C Member 19 (CYP2C19) small molecule antagonists: luciferase reporter qHTS assay (AID 1671197); conditions: P450-Glo CYP2C19 enzyme, luciferin luminescence, 1 h; series mostly up to 115 µM; note: nearly all actives have a fitted effect of over 65% in size; note: potency is the fitted concentration of half-maximal effect
How it was run: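 P450-Glo CYP2C19 screening system; proluciferin substrate; DMSO compound stocks; 10 min RT preincubation; NADPH regeneration, 1 h at 37C; luciferin detection reagent, 20 min RT; luminescence as RLU.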

[6] = molecular target: Cytochrome P450 2C9 (Homo sapiens) (UniProt P11712); test: Cytochrome P450 Family 2 Subfamily C Member 9 (CYP2C9) small molecule antagonists: luciferase reporter qHTS assay (AID 1671198); conditions: P450-Glo CYP2C9 enzyme assay, luciferin luminescence; series mostly up to 115 µM; note: nearly all actives have a fitted effect of over 50% in size; note: potency is the fitted concentration of half-maximal effect
How it was run: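 P450-Glo proluciferin substrate with CYP2C9 enzyme; 10 min RT preincubation, then NADPH regeneration 1 h at 37C; luciferin detection reagent 20 min RT, luminescence in relative luminescence units.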

[7] = molecular target: Voltage-gated inwardly rectifying potassium channel KCNH2 (Homo sapiens) (UniProt Q12809); test: Human Ether-a-go-go-Related Gene (hERG) channel small molecule antagonists: fluorescence cell-based qHTS assay (AID 1671200); conditions: hERG-U2OS cells, FluxOR thallium flux fluorescence; series mostly up to 76.8 µM; note: nearly all actives have a fitted effect of over 50% in size; note: potency is the fitted concentration of half-maximal effect
How it was run: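 hERG-U2OS cells plated overnight at 37 C, loaded with FluxOR II dye 1 h at RT in dark; after 10 min, thallium stimulus added. Fluorescence (480/540 nm) read kinetically for 2 min at 1 s intervals.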

[8] = Caspase-3/7 induction in CHO-K1 cells by small molecules, qHTS cell viability counter screen (AID 1346979); conditions: CellTiter-Fluor fluorescence, 17 h; series mostly up to 92.4 µM; note: nearly all actives have a fitted effect of over 35% in size; note: potency is the fitted concentration of half-maximal effect
How it was run: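 Wild-type CHO-K1 cells (1,500/well) treated with compound after 5 h plating; after 16 h at 37C, viability read as CellTiter-Fluor fluorescence following 1 h reagent incubation, in the same wells as the caspase read.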

[9] = molecular target: Nuclear receptor subfamily 1 group I member 2 (Rattus norvegicus) (UniProt Q9R1A7); test: Rat pregnane X receptor (rPXR) activation by small molecules, qHTS assay (AID 1346983); conditions: rPXR luciferase reporter cells, One-Glo luminescence, 24 h; max activation: hits give high values; note: nearly all actives have a fitted effect of over 20% in size; note: potency is the fitted concentration of half-maximal effect
How it was run: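 Cell-based rPXR activation assay: rPXR cells, 2,000 per well, rested 5hr at 37 C, then exposed to compounds in DMSO for 24 hr at 37 C. Luciferase activity read by One-Glo luminescence after 30 min at room temperature.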

[10] = molecular target: Cytochrome P450 2D6 (Homo sapiens) (UniProt P10635); test: Cytochrome P450 Family 2 Subfamily D Member 6 (CYP2D6) small molecule antagonists: luciferase reporter qHTS assay (AID 1671196); conditions: P450-Glo CYP2D6 enzyme assay, luciferin luminescence, 1 h; series mostly up to 115 µM; note: nearly all actives have a fitted effect of over 50% in size; note: potency is the fitted concentration of half-maximal effect
How it was run: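 Read-out is luminescence from luciferin formed by CYP2D6 turnover of a proluciferin substrate, recorded as relative luminescence units. Reactions ran 1 h at room temperature after NADPH regeneration solution was added.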

[11] = molecular target: Cytochrome P450 1A2 (Homo sapiens) (UniProt P05177); test: Cytochrome P450 Family 1 Subfamily A Member 2 (CYP1A2) small molecule antagonists: luciferase reporter qHTS assay (AID 1671199); conditions: P450-Glo CYP1A2 enzyme, luciferin luminescence, 1 h; series mostly up to 115 µM; note: nearly all actives have a fitted effect of over 50% in size; note: potency is the fitted concentration of half-maximal effect
How it was run: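 P450-Glo CYP1A2, 1536-well qHTS: enzyme/proluciferin substrate + cpd (DMSO), 10 min RT; NADPH regen, 1 h RT; detection reagent, 20 min; luminescence, RLU.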

[12] = molecular target: Cytochrome P450 3A4 (Homo sapiens) (UniProt P08684); test: Cytochrome P450 Family 3 Subfamily A Member 4 (CYP3A4) small molecule antagonists: luciferase reporter qHTS assay (AID 1671201); conditions: P450-Glo CYP3A4 enzyme, luciferin luminescence, 1 h; series mostly up to 115 µM; note: nearly all actives have a fitted effect of over 50% in size; note: potency is the fitted concentration of half-maximal effect
How it was run: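 P450-Glo CYP3A4 luminescent assay: compounds preincubated 10 min at room temperature with enzyme and proluciferin substrate, NADPH regeneration added, 1 h room-temperature reaction, stopped with luciferin detection reagent; luminescence read after 20 min. Ketoconazole positive control.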

[13] = Caspase-3/7 induction in HepG2 cells by small molecules, qHTS assay (AID 1346978); conditions: HepG2 caspase-3/7 activation, Caspase-Glo luminescence, 17 h; series mostly up to 92.4 µM; note: nearly all actives have a fitted effect of over 15% in size; note: potency is the fitted concentration of half-maximal effect
How it was run: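 Wild-type HepG2 cells, 2,000/well, settled 5 hr at 37 C and 5% CO2, then compound-treated for 17 hr; caspase-3/7 activity read by luminescent Caspase-Glo 3/7 after 30 min at room temperature.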

[14] = Caspase-3/7 induction in HepG2 cells by small molecules, qHTS cell viability counter screen (AID 1346981); conditions: CellTiter-Fluor fluorescence, 17 h; series mostly up to 92.4 µM; note: nearly all actives have a fitted effect of over 30% in size; note: potency is the fitted concentration of half-maximal effect
How it was run: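 HepG2, WT, 2,000 cells/well; 5 hr pre-incubation 37 C/5% CO2; compound pin-transferred from DMSO; 16 hr exposure; CellTiter-Fluor, 1 hr; fluorescence read.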

Cytochrome P450 2C9 (Homo sapiens), sequence (P11712 whole entry, looked up): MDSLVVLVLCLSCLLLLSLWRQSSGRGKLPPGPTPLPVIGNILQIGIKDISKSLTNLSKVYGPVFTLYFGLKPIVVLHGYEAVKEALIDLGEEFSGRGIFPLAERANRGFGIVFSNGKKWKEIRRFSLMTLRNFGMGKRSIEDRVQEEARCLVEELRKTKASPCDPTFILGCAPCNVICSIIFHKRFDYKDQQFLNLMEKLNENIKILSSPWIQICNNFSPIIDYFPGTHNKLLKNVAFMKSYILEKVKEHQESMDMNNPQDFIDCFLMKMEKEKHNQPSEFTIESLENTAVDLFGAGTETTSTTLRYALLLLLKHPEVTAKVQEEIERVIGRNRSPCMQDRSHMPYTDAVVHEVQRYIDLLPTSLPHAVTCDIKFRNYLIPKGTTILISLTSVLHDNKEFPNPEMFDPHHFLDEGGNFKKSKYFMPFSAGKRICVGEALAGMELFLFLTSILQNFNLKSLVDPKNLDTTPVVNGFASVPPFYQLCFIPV
Voltage-gated inwardly rectifying potassium channel KCNH2 (Homo sapiens), sequence (Q12809 whole entry, looked up): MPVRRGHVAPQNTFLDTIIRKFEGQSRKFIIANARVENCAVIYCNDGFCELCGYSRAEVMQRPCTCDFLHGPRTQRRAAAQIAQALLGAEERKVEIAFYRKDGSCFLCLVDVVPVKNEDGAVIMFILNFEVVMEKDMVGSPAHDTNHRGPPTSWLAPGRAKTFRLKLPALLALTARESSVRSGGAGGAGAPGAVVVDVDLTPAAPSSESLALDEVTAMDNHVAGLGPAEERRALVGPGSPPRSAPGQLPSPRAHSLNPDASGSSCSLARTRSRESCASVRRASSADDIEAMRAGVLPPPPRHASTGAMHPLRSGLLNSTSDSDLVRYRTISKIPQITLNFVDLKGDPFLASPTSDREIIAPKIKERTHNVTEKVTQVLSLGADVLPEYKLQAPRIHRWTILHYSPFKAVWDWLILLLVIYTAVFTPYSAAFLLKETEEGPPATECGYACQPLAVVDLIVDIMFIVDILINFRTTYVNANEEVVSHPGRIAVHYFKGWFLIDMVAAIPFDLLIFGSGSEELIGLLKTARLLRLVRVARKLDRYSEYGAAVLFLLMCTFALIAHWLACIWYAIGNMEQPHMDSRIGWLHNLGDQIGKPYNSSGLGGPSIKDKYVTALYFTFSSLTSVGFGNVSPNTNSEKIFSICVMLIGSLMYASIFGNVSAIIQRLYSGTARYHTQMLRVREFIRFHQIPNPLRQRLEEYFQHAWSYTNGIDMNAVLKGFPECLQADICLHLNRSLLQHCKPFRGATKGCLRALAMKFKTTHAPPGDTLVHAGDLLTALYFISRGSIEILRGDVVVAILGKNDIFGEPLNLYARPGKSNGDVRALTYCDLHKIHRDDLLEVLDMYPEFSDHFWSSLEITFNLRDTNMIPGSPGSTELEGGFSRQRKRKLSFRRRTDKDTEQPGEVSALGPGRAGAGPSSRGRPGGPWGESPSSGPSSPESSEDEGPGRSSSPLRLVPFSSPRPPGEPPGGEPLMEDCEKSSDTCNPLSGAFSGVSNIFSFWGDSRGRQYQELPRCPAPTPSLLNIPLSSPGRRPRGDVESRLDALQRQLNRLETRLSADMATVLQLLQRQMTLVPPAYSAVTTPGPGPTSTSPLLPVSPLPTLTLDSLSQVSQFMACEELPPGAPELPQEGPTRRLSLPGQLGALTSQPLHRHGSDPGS
Cytochrome P450 2C19 (Homo sapiens), sequence (P33261 whole entry, looked up): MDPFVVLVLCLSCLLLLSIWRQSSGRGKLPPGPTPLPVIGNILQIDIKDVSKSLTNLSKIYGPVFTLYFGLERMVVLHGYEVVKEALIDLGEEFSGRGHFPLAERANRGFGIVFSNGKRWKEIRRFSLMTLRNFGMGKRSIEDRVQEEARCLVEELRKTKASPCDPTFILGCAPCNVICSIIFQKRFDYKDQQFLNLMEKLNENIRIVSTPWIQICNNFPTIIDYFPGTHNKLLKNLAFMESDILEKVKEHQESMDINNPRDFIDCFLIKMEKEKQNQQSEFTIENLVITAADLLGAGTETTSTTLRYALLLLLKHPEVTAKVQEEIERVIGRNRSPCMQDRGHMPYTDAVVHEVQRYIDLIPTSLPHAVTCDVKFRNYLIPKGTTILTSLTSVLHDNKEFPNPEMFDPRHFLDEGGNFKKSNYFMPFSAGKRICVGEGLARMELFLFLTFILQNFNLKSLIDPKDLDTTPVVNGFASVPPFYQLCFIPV
Nuclear receptor subfamily 1 group I member 2 (Rattus norvegicus), sequence (Q9R1A7 whole entry, looked up): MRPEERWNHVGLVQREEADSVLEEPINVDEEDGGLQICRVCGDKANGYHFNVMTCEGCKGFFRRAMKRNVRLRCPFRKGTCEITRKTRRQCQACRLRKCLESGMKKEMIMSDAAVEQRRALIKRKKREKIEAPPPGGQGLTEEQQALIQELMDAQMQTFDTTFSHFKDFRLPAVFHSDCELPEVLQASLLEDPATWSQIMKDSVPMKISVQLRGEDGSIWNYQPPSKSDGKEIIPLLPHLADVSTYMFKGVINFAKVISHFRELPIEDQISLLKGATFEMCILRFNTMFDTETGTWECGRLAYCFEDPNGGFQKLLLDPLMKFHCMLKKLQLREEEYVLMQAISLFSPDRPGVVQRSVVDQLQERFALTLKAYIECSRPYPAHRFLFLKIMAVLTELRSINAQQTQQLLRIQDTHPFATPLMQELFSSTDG
Cytochrome P450 2D6 (Homo sapiens), sequence (P10635 whole entry, looked up): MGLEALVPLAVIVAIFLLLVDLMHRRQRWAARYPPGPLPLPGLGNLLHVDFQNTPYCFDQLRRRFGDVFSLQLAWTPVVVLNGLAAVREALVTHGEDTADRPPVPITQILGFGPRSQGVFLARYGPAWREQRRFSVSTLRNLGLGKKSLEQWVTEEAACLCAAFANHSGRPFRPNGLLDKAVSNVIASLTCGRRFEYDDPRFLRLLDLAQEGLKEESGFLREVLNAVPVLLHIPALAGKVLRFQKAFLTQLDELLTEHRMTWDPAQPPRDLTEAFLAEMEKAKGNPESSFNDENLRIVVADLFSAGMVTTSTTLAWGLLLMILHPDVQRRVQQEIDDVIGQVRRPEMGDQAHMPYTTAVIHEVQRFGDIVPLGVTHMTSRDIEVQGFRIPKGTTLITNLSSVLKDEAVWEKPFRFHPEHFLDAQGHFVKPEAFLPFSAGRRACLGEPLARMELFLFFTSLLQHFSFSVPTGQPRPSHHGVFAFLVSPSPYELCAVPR
Cytochrome P450 3A4 (Homo sapiens), sequence (P08684 whole entry, looked up): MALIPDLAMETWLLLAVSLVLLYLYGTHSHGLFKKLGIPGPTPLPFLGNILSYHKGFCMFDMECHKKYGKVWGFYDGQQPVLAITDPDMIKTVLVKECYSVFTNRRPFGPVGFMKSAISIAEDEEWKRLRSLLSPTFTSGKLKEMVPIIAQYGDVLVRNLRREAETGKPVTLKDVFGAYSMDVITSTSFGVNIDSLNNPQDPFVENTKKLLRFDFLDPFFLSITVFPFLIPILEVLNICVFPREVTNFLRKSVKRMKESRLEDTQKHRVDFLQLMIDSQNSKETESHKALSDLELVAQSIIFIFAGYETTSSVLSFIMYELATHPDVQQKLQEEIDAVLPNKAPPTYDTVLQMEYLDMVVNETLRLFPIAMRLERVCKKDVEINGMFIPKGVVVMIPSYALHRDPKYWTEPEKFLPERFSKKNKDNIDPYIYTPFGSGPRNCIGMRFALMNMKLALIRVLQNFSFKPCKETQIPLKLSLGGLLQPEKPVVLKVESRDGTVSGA
Nuclear receptor subfamily 1 group I member 2 (Homo sapiens), sequence (O75469 whole entry, looked up): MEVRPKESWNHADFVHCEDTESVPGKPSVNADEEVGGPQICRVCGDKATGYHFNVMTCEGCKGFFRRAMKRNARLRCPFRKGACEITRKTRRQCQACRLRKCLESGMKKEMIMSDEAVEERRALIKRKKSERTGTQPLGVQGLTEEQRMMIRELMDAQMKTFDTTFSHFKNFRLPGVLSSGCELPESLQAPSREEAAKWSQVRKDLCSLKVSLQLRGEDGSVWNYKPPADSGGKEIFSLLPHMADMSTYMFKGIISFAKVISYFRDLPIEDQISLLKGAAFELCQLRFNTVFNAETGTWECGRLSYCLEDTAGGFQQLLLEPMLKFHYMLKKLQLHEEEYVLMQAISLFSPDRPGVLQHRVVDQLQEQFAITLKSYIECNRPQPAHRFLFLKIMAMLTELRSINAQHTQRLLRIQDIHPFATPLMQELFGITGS
Cytochrome P450 1A2 (Homo sapiens), sequence (P05177 whole entry, looked up): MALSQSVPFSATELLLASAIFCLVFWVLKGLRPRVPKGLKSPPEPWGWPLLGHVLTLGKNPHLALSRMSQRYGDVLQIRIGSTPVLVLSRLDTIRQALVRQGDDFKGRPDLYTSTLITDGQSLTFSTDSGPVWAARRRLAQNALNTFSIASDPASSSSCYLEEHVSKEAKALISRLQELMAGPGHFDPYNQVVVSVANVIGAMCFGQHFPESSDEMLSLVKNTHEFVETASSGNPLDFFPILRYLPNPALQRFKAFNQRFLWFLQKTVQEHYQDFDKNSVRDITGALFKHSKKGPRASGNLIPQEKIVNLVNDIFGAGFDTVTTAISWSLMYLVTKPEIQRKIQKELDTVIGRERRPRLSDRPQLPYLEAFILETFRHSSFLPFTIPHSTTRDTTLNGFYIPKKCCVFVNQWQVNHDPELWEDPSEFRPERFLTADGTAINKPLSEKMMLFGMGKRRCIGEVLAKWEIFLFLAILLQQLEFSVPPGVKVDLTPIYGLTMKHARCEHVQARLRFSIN

Row | SMILES | outcome [1] | Potency [2] | Potency [3] | Potency [4] | Potency [5] | Potency [6] | Potency [7] | Potency [8] | max activation [9] [%] | Potency [10] | Potency [11] | Potency [12] | Potency [13] | Potency [14] | Potency [9]
1 | COc1ccc(/C=C/C(=O)c2ccc(OC)cc2OC)cc1 | inactive | 29.8 µM (active) | inactive | 22.4 µM (active) | 3.89 µM (active) | 6.92 µM (active) | inactive | – | – | – | – | – | – | – | –
2 | CC(C)C1CCC(C(=O)N[C@H](Cc2ccccc2)C(=O)O)CC1 (some centres undefined) | inactive | inactive | – | inactive | – | 11 µM (active) | inactive | inactive | -2.46 | inactive | inactive | – | – | – | –
3 | CNS(=O)(=O)c1cc(C(=O)N2CCC(CCN3C4CCC3CC(n3c(C)nc5ccccc53)C4)(c3cccc(F)c3)CC2)c(Cl)cc1F (centres undefined) | inactive | inactive | – | – | 63.3 µM (active) | 17.8 µM (active) | – | 17.2 µM (active) | – | 25.2 µM (active) | inactive | inactive | – | – | –
4 | O=C1c2ccccc2C(=O)c2c(O)ccc(O)c21 | inactive | 4.86 µM (active) | – | – | inactive | inactive | inactive | inactive | – | inactive | 3.17 µM (active) | – | inactive | – | –
5 | Cc1ccc2c(c1[N+](=O)[O-])C(=O)c1ccccc1C2=O | inactive | 1.9 µM (active) | – | – | inactive | inactive | inactive | – | – | inactive | 4.93 µM (active) | 15.6 µM (active) | 5.99 µM (active) | 3 µM (active) | –
6 | COc1ccc(C2C(=O)c3ccccc3C2=O)cc1 | inactive | inactive | inactive | – | 8.71 µM (active) | – | inactive | inactive | 8.42 | inactive | – | – | inactive | – | –
7 | Cc1cccc2sc(N)nc12 | inactive | 55.1 µM (active) | – | – | 22.7 µM (active) | inactive | inactive | inactive | – | – | 18.1 µM (active) | inactive | inactive | inactive | –
8 | Nc1ccc(F)cc1 | inactive | inactive | – | – | inactive | inactive | inactive | inactive | – | inactive | inactive | inactive | inactive | – | –
9 | CC12CC3CC(C)(C1)CC(N)(C3)C2 | inactive | inactive | – | – | inactive | – | inactive | inactive | – | – | inactive | inactive | inactive | inactive | –
10 | O=[N+]([O-])c1ccc2ncccc2c1 | inactive | – | – | – | 40 µM (active) | inactive | inactive | inactive | – | 31.8 µM (active) | 1.59 µM (active) | inactive | inactive | inactive | –
11 | CNCc1ccc(NC(=O)c2c[nH]c3c2C(=O)CCC3)cc1 | inactive | 1.09 µM (active) | – | – | – | – | inactive | inactive | – | inactive | 31.7 µM (active) | – | – | – | –
12 | CC(C)C(=O)OCCOc1ccccc1 | inactive | inactive | – | – | 39.9 µM (active) | 39.9 µM (active) | inactive | inactive | – | inactive | 31.7 µM (active) | inactive | – | inactive | –
13 | CC(C)OC(=O)c1ccccc1C(=O)OC(C)C | inactive | inactive | – | – | 79.6 µM (active) | 39.9 µM (active) | inactive | inactive | – | inactive | 3.56 µM (active) | inactive | – | inactive | –
14 | COC(=O)C1=C(C)NC(C)=C(C(=O)OC(C)(C)CN(C)CCC(c2ccccc2)c2ccccc2)C1c1cccc([N+](=O)[O-])c1 (centres undefined) | inactive | – | – | – | 1.38 µM (active) | 2.45 µM (active) | 2.39 µM (active) | 16.8 µM (active) | – | 4.36 µM (active) | – | – | inactive | – | 3.98 µM (active)
15 | C=CC(=O)O | inactive | inactive | inactive | inactive | – | – | inactive | inactive | -1.96 | inactive | inactive | inactive | – | – | –
16 | COc1cc(S(=O)(=O)Nc2ccccc2)c(OC)cc1N | inactive | 27.3 µM (active) | – | – | 15.9 µM (active) | 35.6 µM (active) | inactive | inactive | – | – | 39.9 µM (active) | 3.56 µM (active) | inactive | – | –
17 | CCN(CC)C(=O)/C(C#N)=C/c1cc(O)c(O)c([N+](=O)[O-])c1 | inactive | – | inactive | inactive | inactive | 0.195 µM (active) | inactive | 26.6 µM (active) | -6.1 | inactive | inactive | inactive | inactive | – | –
18 | Cc1ccc2c(c1)CCCN2 | inactive | – | – | – | 39.9 µM (active) | 39.9 µM (active) | inactive | inactive | – | 28.3 µM (active) | 3.17 µM (active) | inactive | inactive | inactive | –
19 | CCOC(=O)c1ccc(NC(=O)CN2CCCCC2)cc1 | inactive | 23.7 µM (active) | – | – | inactive | – | inactive | inactive | – | 17.4 µM (active) | 32.3 µM (active) | inactive | inactive | – | –
20 | COC(=O)c1sccc1S(N)(=O)=O | inactive | inactive | – | – | 79.6 µM (active) | inactive | inactive | inactive | – | – | – | – | inactive | inactive | –
21 | CC1CCc2nccnc21 (centres undefined) | inactive | inactive | – | – | inactive | inactive | inactive | inactive | – | inactive | – | inactive | inactive | – | –
22 | CCN(CC)CCOc1ccccc1C(=O)CCc1ccccc1 | inactive | 26.6 µM (active) | 14.1 µM (active) | 15.8 µM (active) | inactive | inactive | 3.38 µM (active) | inactive | 4.09 | 0.692 µM (active) | 7.76 µM (active) | – | – | inactive | –
